Screening data: PubChem BioAssay, National Center for Advancing Translational Sciences (NCATS)
Hits are enriched below; roughly 11% of the tested compounds scored in any of these assays.
ERK AVP inh – blocks ERK signaling stimulated by vasopressin; HEK293-V1b, vasopressin-stimulated pERK AlphaScreen; actives 0.99% (n = 72,000); Potency, µM (top dose mostly 57.5 µM), most hits filed as inhibitors; AID 995; note: nearly all actives have a fitted effect of over 55% in size
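HEK293 cells stably expressing V1b receptor, seeded overnight in 1% FBS, were treated with compounds for 30 min at 37C, then stimulated 5 min with 25 nM vasopressin; phospho-ERK read by AlphaScreen SureFire after lysis.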
Luciferase inh – inhibitors of firefly luciferase; purified firefly luciferase, luminescence, 8 min; Potency, µM (titrated, usually from 57.1 µM), usual class: inhibitors; actives 2.2% (n = 72,000); note: nearly all actives have a fitted effect of over 40% in size
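Here, luciferase activity is measured as luminescence following an 8 min room-temperature reaction at 10 uM ATP, pH 7.2. Every library sample is titrated.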
Bst PK mod – alters activity of Bacillus stearothermophilus pyruvate kinase; purified pyruvate kinase, luminescence ATP production; ribose 5-phosphate activator present at AC10; Potency, µM; actives 1.2% (n = 51,000); in the data active = potency below about 11 µM; inconclusive = mostly about 12 µM to 25 µM;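 the screen sought inhibitors and activators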
15-hLO inh – inhibitors of human 15-lipoxygenase (ALOX15); Potency, µM (top dose mostly 57.1 µM), actives largely listed as inhibitors; purified 15hLO-1, xylenol orange hydroperoxide absorbance; actives 1.4% (n = 74,000); note: nearly all actives have a fitted effect of over 55% in size
Target sequence (P16050 whole entry, looked up): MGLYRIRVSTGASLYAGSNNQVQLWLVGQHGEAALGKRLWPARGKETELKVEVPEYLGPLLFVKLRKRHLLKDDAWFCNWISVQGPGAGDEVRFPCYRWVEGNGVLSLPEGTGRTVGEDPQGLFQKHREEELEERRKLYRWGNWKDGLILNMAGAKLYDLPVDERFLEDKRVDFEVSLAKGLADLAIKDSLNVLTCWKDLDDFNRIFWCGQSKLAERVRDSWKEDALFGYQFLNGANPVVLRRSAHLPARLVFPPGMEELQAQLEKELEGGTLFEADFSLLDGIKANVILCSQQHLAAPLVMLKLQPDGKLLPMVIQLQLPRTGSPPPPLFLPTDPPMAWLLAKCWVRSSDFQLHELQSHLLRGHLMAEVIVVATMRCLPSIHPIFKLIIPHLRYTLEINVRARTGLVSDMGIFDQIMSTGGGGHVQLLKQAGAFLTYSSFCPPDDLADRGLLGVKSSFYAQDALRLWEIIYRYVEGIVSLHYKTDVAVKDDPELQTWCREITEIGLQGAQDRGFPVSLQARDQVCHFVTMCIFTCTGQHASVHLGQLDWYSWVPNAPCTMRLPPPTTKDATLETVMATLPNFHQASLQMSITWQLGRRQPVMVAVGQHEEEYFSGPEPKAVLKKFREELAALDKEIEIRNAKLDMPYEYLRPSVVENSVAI
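Purified human 15hLO-1 (40 nM) in 25 mM Hepes pH 7.5, 0.01% Triton X-100, preincubated 15 min RT with compound, then 50 uM arachidonic acid for 6 min. Hydroperoxide read by ferrous/xylenol orange, 30 min; 573/405 nm absorbance ratio gave progress.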
HADH2 inh – blocks human hydroxyacyl-CoA dehydrogenase type II. Q99714. recombinant HADH2, NADH fluorescence, beta-hydroxybutyryl-CoA. Potency, µM (top dose mostly 57.1 µM), hits mostly inhibitors. actives 3.4% (n = 73,000); note: nearly all actives have a fitted effect of over 60% in size
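20 nM HADH2 + cpd, 15 min RT; add 1 mM NAD+/90 uM beta-hydroxybutyryl-CoA; kinetic fluorescence 360/450 nm, 4 min. Tris-HCl pH 9.0, 0.01% Tween-20.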
HSD17B inh – inhibitors of human HSD17B10 dehydrogenase | Q99714 | recombinant HSD17B10, NADH fluorescence kinetic | Potency, µM (top dose mostly 57.1 µM), hits mostly inhibitors | actives 7.6% (n = 75,000);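 note: the protocol describes HADH2 (HSD17B10) and not the HSD17B4 of the title; nearly all actives have a fitted effect of over 70% in size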
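20 nM HADH2, pH 9.0 Tris/Tween; cpd preinc 15 min RT; start w/ 1 mM NAD+ + 90 uM b-hydroxybutyryl-CoA; kinetic fluor ex360/em450 q30s x 4 min; delta last-first.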
Hits are given with their value; n = inactive; u = inconclusive; x = not tested or not shown; [ ] = dose if it differs, or a comment. Unless noted, calls come from the whole dose curve; as a rule, active = well fitted curve in the direction sought with a large enough effect; inconclusive = small, poorly fitted or top-dose-only effect, or another doubt; inactive = no such curve, though single readings can be large; an effect the other way counts as inactive or inconclusive.

SMILES	ERK AVP inh	Luciferase inh	Bst PK mod	15-hLO inh	HADH2 inh	HSD17B inh
O=C1CC(c2ccco2)CC(O)=C1C=NCCO (configuration not stated)	n	n	x	n	n	n
CN1CCN(c2ncc3nc(-c4ccc(F)cc4)c(=O)n(Cc4cccs4)c3n2)CC1	20µM	n[11.4 µM]	x	n	n	n
Cc1ccc(C)c(C(=N)c2ccccc2Cc2ccccc2)c1	n[11.5 µM]	n[11.4 µM]	x	n[11.4 µM]	n[11.4 µM]	n[11.4 µM]
CCc1c(C)c2cc(Cl)c(O)c(CN3CCCCC3)c2oc1=O	x	n	n	x	x	x
C#CCSc1nnc(-c2cccc3ccccc23)o1	n	n	n	u	n	u
COc1ccc(CC[N@+]2(C)COc3cc4oc(=O)cc(C)c4cc3C2)cc1OC	n[11.5 µM]	n[11.4 µM]	x	n[11.4 µM]	n[11.4 µM]	n[11.4 µM]
CC(=O)Nc1ccc2c(c1)C(=O)N(C1CCCCC1)C2=O	n	n	n	n	u	3.98µM
Cc1ccc2[nH]c(=O)c(C(c3nnnn3C3CCCC3)N(Cc3cccnc3)Cc3ccco3)cc2c1 (configuration not stated)	n	n	n	u	n	32µM
CN1CCN(c2ccc(C(=O)c3ccc(F)cc3)cc2)CC1	n	25µM	x	n[11.4 µM]	n[11.4 µM]	n
O=c1c(O)c(-c2ccc(O)c(O)c2)oc2c(OC3OC(CO)C(O)C(O)C3O)c(O)cc(O)c12 (configuration not stated)	n	x	x	n	x	n
C#CCN1C(C)=C(C(=O)OC)[C@@H](c2cccc([N+](=O)[O-])c2)C(C(=O)OCC)=C1C	n	n	x	n	n	n
N#CC1=C(N)C2=C(N3CCCCC3)CCCC2C1(C#N)C#N (configuration not stated)	n	n	n	13µM	n	u
COc1ccc(C)cc1NC(=O)CN(Cc1nnc(-c2ccc(Cl)cc2)o1)C1CCCC1	n	n	4.71	n	n	n
O=C(O)CSc1ccc([N+](=O)[O-])cc1[N+](=O)[O-]	n[11.5 µM]	n[11.4 µM]	x	n[11.4 µM]	n[11.4 µM]	n[11.4 µM]
O=S(=O)(c1ccccc1)c1nc(-c2ccco2)oc1NCCCN1CCOCC1	n	n	n	n	n	n
CCN1C(=O)[C@H]2[C@H]3[C@H](O)[C@H](O)C/C(=N/OCC(C)C)[C@H]3CC[C@@H]2C1=O	n[11.5 µM]	n[11.4 µM]	x	n[11.4 µM]	n[11.4 µM]	n[11.4 µM]
O=C(Nc1ccc(NC(=O)c2ccco2)nc1)c1cccnc1	n	25µM	x	u	n	n
C=CCNc1ncnc2c1[nH]c1ccccc12	u	n	x	n	n	32µM
O=C(Cc1ccccc1)N1CCC(c2nc3ccccc3[nH]2)CC1	n	n	n	n	n	n
CCN(CC)[C@@H](C)CN1c2ccccc2Sc2ccccc21	n	n	x	12.6µM	n	u
CC1CCC(C(=O)O)NC1c1ccc(C#CCN(C)C)cc1 (configuration not stated)	n[11.5 µM]	x	x	n[11.4 µM]	n[11.4 µM]	n[11.4 µM]
Nc1ccc(C23CC4CC(CC(O)(C4)C2)C3)cc1	n	n	9.06	n	n	n
Cc1cc2nc3c(c(=O)n2[nH]1)CCCC3	n	n	x	n	u	32µM
O[C@@H](c1cc(-c2ccccc2)nc2c1ccc1ccccc12)[C@@H]1CCCCN1	n[11.5 µM]	n[11.4 µM]	x	n[11.4 µM]	n[11.4 µM]	n[11.4 µM]
CCCc1cc(=O)n2[nH]c(-c3ccc(Br)cc3)cc2n1	n	n	x	n	n	n
SMILES	ERK AVP inh	Luciferase inh	Bst PK mod	15-hLO inh	HADH2 inh	HSD17B inh
CCCOC(=O)CSc1nnc(-c2ccc(Cl)cc2Cl)o1	n	n	n	n	n	n
O=c1[nH]c(-c2ccccc2O)nc2c1CCCC2	n	n	n	n	n	3.2µM
CCCCCCCC#Cc1ccccc1C(NC(=O)OC)C(C(=O)OC)C(=O)OC (configuration not stated)	n[11.5 µM]	x	x	n[11.4 µM]	n[11.4 µM]	n[11.4 µM]
c1ccc(COc2ccc(OCCCn3cncn3)cc2)cc1	n	20µM	x	n	n	n
COc1ccc2c(c1)Cc1cc(N=[N+]([O-])c3ccc4c(c3)Cc3cc(OC)ccc3-4)ccc1-2	n[11.5 µM]	n[11.4 µM]	x	4µM	u	u
COn1c(=S)[nH]c2ccccc2c1=O	x	n	n	x	x	x
CCN(CC)c1ccc2cc(C(=O)Nc3ccccn3)c(=O)oc2c1	x	1µM	n	x	x	x
Cc1cc(F)ccc1OC1C=CC(c2ccc3c(c2)OCO3)OC1CO (configuration not stated)	n[11.5 µM]	x	x	n[11.4 µM]	n[11.4 µM]	n[11.4 µM]
Cc1ccc(-c2nc(C#N)c(NCc3ccco3)o2)cc1	n	n	n	n	31.6µM	31.6µM
CC(C)=CCC/C(C)=C/CO/N=C1/C[C@@H](O)[C@@H](O)[C@@H]2[C@@H]3C(=O)N(C[C@@H]4CCCO4)C(=O)[C@H]3CC[C@@H]12	n[11.5 µM]	n[11.4 µM]	x	n[11.4 µM]	n[11.4 µM]	n[11.4 µM]
COC(=O)Nc1nc2c(s1)CCCC2	x	x	x	n	n	n
COc1cc(-c2cc3nc(C)c(C)c(=O)n3[nH]2)cc(OC)c1OC	n	n	n	n	25.1µM	31.6µM
N#Cc1cccc(NC(=O)N2CC[C@@]3(CCCNC3)C2)c1	n	n[11.4 µM]	x	n	n	n
Cc1onc(-c2c(F)cccc2Cl)c1C(=O)Nc1nc2c(s1)CCCC2	u	n	n	n	n	20µM
O=C(c1ccco1)N1CCN(c2ncnc3c2[nH]c2ccc(Br)cc23)CC1	u	n	x	n	n	u
COCCNc1ncnc2nc[nH]c12	n	n	n	n	n	n
Cc1nc(NCc2ccccc2)c2nc(-c3ccccc3)n(C3CCN(Cc4ccccc4)C3)c2n1 (configuration not stated)	u	x	x	n	n	31.6µM
C[C@@]12CCC(=O)C=C1CC[C@H]1[C@@H]2[C@@H](O)C[C@]2(C)[C@@H]1CC[C@@]2(O)C(=O)COC(=O)C1CCCC1	n[11.5 µM]	n[11.4 µM]	x	n[11.4 µM]	n[11.4 µM]	n[11.4 µM]
Cc1cc(O)c(C(C)(C)C)cc1Sc1cc(C(C)(C)C)c(O)cc1C	u	x	x	u	n	n
Cc1ccc(C(=O)OCC(=O)c2ccc(Cl)s2)s1	n	16µM	n	n	n	n
CCCCCCC1C(C#N)=C(N)OC2=C1C(=O)CCC2 (configuration not stated)	x	n	x	u	u	31.6µM
CCN1CCCC1Cn1c(-c2ccccc2)nc2c(N(CCOC)CCOC)nc(C)nc21 (configuration not stated)	n	x	x	n	u	25µM
Cc1cc(=O)oc2cc3c(cc12)OCCN3	n	n	x	n	2µM	32µM
NC(=O)[C@@H]1CCCN1Cc1ccc2c(c1)OCO2	n[11.5 µM]	n[11.4 µM]	x	n[11.4 µM]	n[11.4 µM]	n[11.4 µM]
Cc1cc(C(=O)Nc2nc3c(s2)CCCC3)no1	n	25µM	n	n	u	n
c1cc(OCC2CO2)cc(OCC2CO2)c1 (configuration not stated)	n	x	x	n	n	n
Cc1nn(-c2ccc(F)cc2)c2sc(C(=O)OC3CCOC3=O)cc12 (configuration not stated)	n	n	n	n	n	25.1µM
CN1CCCC2(CCN(C(=O)c3cccc(F)c3)CC2)C1	n	n[11.4 µM]	x	n	n	n
COc1ccc(-c2cc([C@H](O)[C@@H]3CCCCN3)c3ccccc3n2)cc1	n[11.5 µM]	n[11.4 µM]	x	n[11.4 µM]	u	4µM
COc1ccc(-c2cc3nc4c(c(=O)n3[nH]2)CCC4)cc1	n	n	n	n	u	13µM
